Results published in PubChem BioAssay AID1159580 (chemical genetic matrix, 2015).
Hit rate of the full screen: of about 5,500 compounds, about 2,000 (36%) were called active. Inconclusive results (about 18%) are left out. The list shows a part of the results. Unmarked numbers belong to inactive results. Cut-off read from the data, not from the text of the source: active = normalized growth mostly below about 0.91 (no sharp cut-off); inconclusive = no clear call, values can overlap the other calls; inactive = mostly above about 0.92.

Test: chemical genetic growth profiling, strain panel (AID 1159580);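 note: tested at 20 µM; growth read once vehicle control cultures reached saturation at 30 °C; 1 = growth at the plate median or of vehicle wells; lower values mean less growth of the strain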
Settings: S. cerevisiae deletion strains, growth OD
[1] = locus YAL013W, strain DEP1, hits give low values
[2] = locus YAL040C, strain CLN3, hits give low values
[3] = locus YCL061C, strain MRC1 (second series), hits give low values
[4] = locus YDR363W, strain ESC2, hits give low values
[5] = locus YER002W, strain NOP16, hits give low values
[6] = locus YNL153C, strain GIM3, hits give low values
[7] = locus YNL175C, strain NOP13, hits give low values
[8] = locus YNL197C, strain WHI3, hits give low values
[9] = locus YNL224C, strain SQS1, hits give low values
[10] = locus YOR083W, strain WHI5 (second series), hits give low values
[11] = locus YPL241C, strain CIN2, hits give low values

CN=C(N)NCCC[C@H](N)C(=O)O
normalized growth [1]: 1.02 | normalized growth [2]: 0.993 | normalized growth [3]: 1.03 | normalized growth [4]: 1.04 | normalized growth [5]: 0.992 | normalized growth (locus YMR263W, strain SAP30, hits give low values): 0.99 | normalized growth [6]: 1.02 | normalized growth [7]: 1.01 | normalized growth [8]: 1.01 | normalized growth [9]: 1.01 | normalized growth [10]: 1.01 | normalized growth [11]: 1

COc1cccc2c1[C@@H]1CN(CCCCn3c(=O)[nH]c4c(sc5ncc(-c6ccccc6)nc54)c3=O)C[C@@H]1CO2
normalized growth [1]: 0.921 | normalized growth [2]: 0.969 | normalized growth [3]: 0.962 | normalized growth (locus YDR150W, strain NUM1, hits give low values): 1.01 | normalized growth [4]: 0.963 | normalized growth [5]: 1.01 | normalized growth (locus YNL128W, strain TEP1, hits give low values): 1.02 | normalized growth [6]: 0.929 | normalized growth [7]: 1.03 | normalized growth [8]: 1 | normalized growth [9]: 1 | normalized growth [10]: 0.93 | normalized growth (locus YPL055C, strain LGE1, hits give low values): 0.781 (active) | normalized growth [11]: 0.984

Cc1nc(C(F)(F)F)ccc1C(=O)Sc1nnc(-c2ccc(C(F)(F)F)nc2C)o1
normalized growth (locus YAR019C, strain CDC15, hits give low values): 0.946 | normalized growth (locus YBL105C, strain PKC1, hits give low values): 0.95 | normalized growth (locus YBR135W, strain CKS1, hits give low values): 0.954 | normalized growth (locus YBR136W, strain MEC1, hits give low values): 0.955 | normalized growth (locus YBR160W, strain CDC28, hits give low values): 0.952 | normalized growth (locus YDL017W, strain CDC7, hits give low values): 0.951 | normalized growth (locus YDL028C, strain MPS1, hits give low values): 0.955 | normalized growth (locus YDL101C, strain DUN1, hits give low values): 0.961 | normalized growth (locus YDL108W, strain KIN28, hits give low values): 0.952 | normalized growth (locus YDL132W, strain cdc53, hits give low values): 0.956 | normalized growth (locus YDL214C, strain PRR2, hits give low values): 0.901 | normalized growth (locus YDR052C, strain DBF4, hits give low values): 0.949 | normalized growth (locus YDR054C, strain cdc34, hits give low values): 0.939 | normalized growth (locus YDR226W, strain ADK1, hits give low values): 0.946 | normalized growth (locus YDR477W, strain SNF1, hits give low values): 0.943 | normalized growth (locus YER123W, strain YCK3, hits give low values): 0.858 | normalized growth (locus YER133W, strain GLC7, hits give low values): 0.936 | normalized growth (locus YFL009W, strain cdc4, hits give low values): 0.946 | normalized growth (locus YFL029C, strain CAK1, hits give low values): 0.947 | normalized growth (locus YFR003C, strain YPI1, hits give low values): 0.952 | normalized growth (locus YFR019W, strain FAB1, hits give low values): 0.976 | normalized growth (locus YFR028C, strain CDC14, hits give low values): 0.959 | normalized growth (locus YGR040W, strain KSS1, hits give low values): 0.956 | normalized growth (locus YGR052W, strain FMP48, hits give low values): 0.929 | normalized growth (locus YGR092W, strain DBF2, hits give low values): 0.864 | normalized growth (locus YHR030C, strain SLT2, hits give low values): 0.617 (active) | normalized growth (locus YHR079C, strain IRE1, hits give low values): 0.737 | normalized growth (locus YHR082C, strain KSP1, hits give low values): 0.962 | normalized growth (locus YHR205W, strain SCH9, hits give low values): 0.732 | normalized growth (locus YIL147C, strain SLN1, hits give low values): 0.952 | normalized growth (locus YJL095W, strain BCK1, hits give low values): 0.861 | normalized growth (locus YJL128C, strain PBS2, hits give low values): 0.902 | normalized growth (locus YJL157C, strain FAR1, hits give low values): 0.945 | normalized growth (locus YJR016C, strain ILV3, hits give low values): 0.952 | normalized growth (locus YJR066W, strain TOR1 (second series), hits give low values): 0.716 | normalized growth (locus YJR066W, strain TOR1, hits give low values): 0.935 | normalized growth (locus YKL048C, strain ELM1, hits give low values): 0.937 | normalized growth (locus YKL067W, strain YNK1, hits give low values): 0.893 | normalized growth (locus YKL101W, strain HSL1, hits give low values): 0.886 | normalized growth (locus YKL193C, strain SDS22, hits give low values): 0.949 | normalized growth (locus YKL203C, strain TOR2, hits give low values): 0.989 | normalized growth (locus YLR113W, strain HOG1, hits give low values): 0.515 (active) | normalized growth (locus YLR133W, strain CKI1, hits give low values): 0.924 | normalized growth (locus YLR403W, strain SFP1, hits give low values): 0.945 | normalized growth (locus YML070W, strain DAK1, hits give low values): 0.89 | normalized growth (locus YMR001C, strain CDC5, hits give low values): 0.953 | normalized growth (locus YMR205C, strain PFK2 (second series), hits give low values): 0.918 | normalized growth (locus YMR277W, strain FCP1, hits give low values): 0.951 | normalized growth (locus YNL006W, strain LST8, hits give low values): 0.959 | normalized growth (locus YNL020C, strain ARK1, hits give low values): 0.889 | normalized growth (locus YNL161W, strain CBK1, hits give low values): 0.936 | normalized growth (locus YNL183C, strain NPR1, hits give low values): 0.905 | normalized growth (locus YNL207W, strain RIO2, hits give low values): 0.942 | normalized growth (locus YNL222W, strain SSU72, hits give low values): 0.954 | normalized growth (locus YNL307C, strain MCK1 (second series), hits give low values): 0.868 | normalized growth (locus YOL078W, strain AVO1, hits give low values): 0.949 | normalized growth (locus YOL136C, strain PFK27, hits give low values): 0.876 | normalized growth (locus YOR061W, strain CKA2, hits give low values): 0.887 | normalized growth (locus YOR119C, strain RIO1, hits give low values): 1.02 | normalized growth (locus YOR231W, strain MKK1, hits give low values): 0.802 | normalized growth (locus YOR329C, strain SCD5, hits give low values): 0.953 | normalized growth (locus YPL031C, strain PHO85, hits give low values): 0.94 | normalized growth (locus YPL153C, strain RAD53, hits give low values): 0.963 | normalized growth (locus YPL204W, strain HRR25, hits give low values): 0.934 | normalized growth (locus YPL209C, strain IPL1, hits give low values): 0.95 | normalized growth (locus YPL256C, strain CLN2, hits give low values): 0.605 (active) | normalized growth (locus YPR025C, strain CCL1, hits give low values): 0.949 | normalized growth (locus YPR106W, strain ISR1, hits give low values): 0.951 | normalized growth (locus YPR111W, strain DBF20, hits give low values): 0.919 | normalized growth (strain NNK1, hits give low values): 0.928 | normalized growth (strain TSCII, hits give low values): 0.943
